Assay outcomes: PubChem BioAssay, National Center for Advancing Translational Sciences (NCATS)
A selection: hits, their analogues and other compounds. The true share with any hit is near 7.3%.
FMDV antiviral: blocks foot and mouth disease virus; FMDV antiviral cell-based qHTS; Potency, µM (highest dose often 57.9 µM), for the others: at the highest dose activity change, negative = inhibition, usual class: inhibitors; 1.2% of 410,000 active; calls by dose curve; tested in HEK293T cells; also: read-out not given here; potency is read from the fitted curve at half-maximal effect; nearly all actives have a fitted effect of over 45% in size
Vaccinia mCherry: vaccinia inhibition (mCherry reporter) | Vaccinia virus mCherry reporter infection, fluorescence | 0.63% of 310,000 active | Potency, µM (highest dose often 36.5 µM), inactives show top-dose activity change, negative = inhibition, actives largely listed as inhibitors; calls by dose curve; tested in A549 cells; also: potency is read from the fitted curve at half-maximal effect; nearly all actives have a fitted effect of over 35% in size
HCV inh: blocks hepatitis C virus. 3.4% of 340,000 active. Huh7.5.1 HCVcc-Cre infection, luciferase reporter, 44 h. AID 651820. Potency, µM (series often up to 41.8 µM), for inactives: top-dose activity change, negative = inhibition, actives largely listed as inhibitors; active = well fitted inhibition curve with a large enough effect; inconclusive = small, poorly fitted or top-dose-only effect, or another doubt; inactive = no such curve, though single readings can be large or run the other way; also: potency is read from the fitted curve at half-maximal effect
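Luciferase read-out (15 sec integration) after a 15 min room-temperature substrate step quantifies HCVcc-Cre infection. Cells, 1,000 per well, had compound added 4 h post-plating, then virus at ~0.5 moi, and were cultured 44 h.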
VACV Venus inh: vaccinia inhibition (Venus reporter); Vaccinia virus Venus reporter expression, fluorescence; Potency, µM (top dose mostly 36.5 µM), inactives show at the top dose activity change, negative = inhibition, actives largely listed as inhibitors; 0.46% of 330,000 active; calls by dose curve; tested in A549 cells; also: potency is read from the fitted curve at half-maximal effect; nearly all actives have a fitted effect of over 30% in size
HCMV inh: inhibitors of human cytomegalovirus | activity change, negative = inhibition, % at 57.5 µM | 4.5% of 410,000 active | HFF cells, HCMV-luciferase reporter, 72 h; hits give low values | AID 1259415; in the data active = activity change below about -60%; inconclusive = no clear call, values can overlap the other calls; inactive = above about -39%
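HFF cells seeded 16 h at 37C, treated with compounds, infected with luciferase-reporter HCMV at MOI 1 PFU/cell; luciferase read at 72 h post infection, normalized to buffer-only and Salinomycin controls.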
The depositor's hits bear a star; i = inactive; ? = inconclusive; nt = no result shown; [ ] = another dose, or the depositor's remark. % is scaled to controls: 0 for no effect and ±100 for the full control effect.

SMILES	FMDV antiviral	Vaccinia mCherry	HCV inh	VACV Venus inh	HCMV inh
CC(=O)N1CCC2(CC1)C/C(=N\NC(=S)Nc1ccccc1C)c1cc(O)ccc1O2	-13%	nt	?	nt	-5
C[N+]1(CC(=O)c2ccc(Cl)cc2)CCOCC1	nt	-10%	nt	-4%	nt
COc1ccc(-c2coc3c(C(=O)NCc4ccco4)cccc23)c(C)c1	0%	0%	nt	-13%	?
Cc1noc2ncnc(Sc3ccc(Br)cc3)c12	?	i	32µM*	-17%	-106*
COc1ccc(/C=C/c2onc(C)c2S(=O)(=O)N2CCC(C(=O)N3CCCCCC3)CC2)cc1	-20%	?	?	?	-69*
CC(C)C[C@H]1CN=C(Nc2ccccc2)N1CC1CCCC1	-16%	i	-16%	-8%	17
O=C(NCCN1CCCC1)c1ccc2c(c1)N(Cc1cccc(Cl)c1)C(=O)c1ccccc1S2(=O)=O	4%	nt	?	nt	-77*
COc1ccc(CCNC(=O)CCCCn2c(=O)c3ccccc3n(Cc3ccc(Cl)cc3)c2=O)cc1OC	-27%	-13%	nt	-6%	1
Cc1cc(Nc2cccc(Cl)c2)nc2ccc(NC(=O)Cc3c(F)cccc3Cl)cc12	-3%	-10%	nt	-18%	-40
CCC(CO)Oc1cc(NCc2ccc(Cl)cc2)c2ncn(C(C)C)c2c1 (stereo unspecified)	-27%	-24%	2.2µM*	-19%	-18
COCCCn1c(-c2ccc(OC)cc2)cc(C(=O)NC2CCCCCCC2)c1C	-3%	?	?	-27%	-65*
CC(C)c1ccc(/C=C2\SC(=O)N(CC(=O)NC3C=CS(=O)(=O)C3)C2=O)cc1 (stereo unspecified)	-10%	nt	-6%	nt	-77*
O=C(c1cnn(-c2nccc(-c3ccccc3F)n2)c1C1CC1)N1CCN(CCO)CC1	-2%	-9%	nt	-11%	nt
O=C(CCN1C(=O)/C(=C/c2ccccc2F)SC1=S)Nc1ccccn1	-21%	-15%	18%	-7%	32
Cc1cc(/C=N/n2cnnc2)c(C)n1-c1ccc(OCc2ccc(F)cc2)cc1	nt	-29%	11µM*	-25%	-86*
O=C(N/N=C/c1ccccn1)c1ccc(N/N=C/c2ccccn2)cc1	12%	nt	14%	nt	-17
COc1cc(/C=C/C=C2/CC/C(=C/C=C/c3ccc(O)c(OC)c3)C2=O)ccc1O	?	i	?	56%	-99*
CCCOc1ccc(C(=O)C(c2ccccc2)N2CCOCC2)cc1 (stereo unspecified)	14%	nt	5%	-25%	-16
CCn1c(SCC(=O)c2[nH]c(C)c(C(C)=O)c2C)nnc1-c1ccccc1	25µM*	?	5.6µM*	?	-37
COc1ccc2c(CC(=O)Nc3ccc(OC)c(S(=O)(=O)N4CCOCC4)c3)coc2c1	25%	i	-22%	-12%	-19
COc1ccc(C)cc1NC(=O)CSc1ccc(-c2ccco2)nn1	-28%	?	10µM*	-19%	?
CC(C)n1c(-c2ccco2)csc1=Nc1cccnc1	25µM*	?	?	-29%	-79*
CCNc1sc(C(=O)c2cccs2)c(N)c1C#N	0%	nt	13µM*	?	-6
Cc1cccc(NC(=O)c2cnc3sc(N4CCCC4)nn3c2=O)c1C	-4%	-12%	nt	-5%	-37
CCOc1cc(NC(=O)c2ccccn2)c(OCC)cc1NC(=O)c1ccc(Cl)cc1	-23%	nt	-13%	nt	-7
SMILES	FMDV antiviral	Vaccinia mCherry	HCV inh	VACV Venus inh	HCMV inh
O=C1/C(=C/c2ccccc2Cl)SC(=S)N1CCCC(=O)N(CCO)c1ccccc1	?	nt	13µM*	nt	-91*
CCn1c2ccccc2c2cc([N+](=O)[O-])ccc21	-14%	-14%	?	-13%	-20
O=C(CSc1nnc(-c2ccc(O)cc2)n1Cc1ccccc1)NNC(=O)c1ccc(Br)cc1	-8%	-12%	-20%	-4%	-68*
Nc1[nH]c(=O)ncc1-c1ccc([N+](=O)[O-])cc1	nt	nt	nt	nt	-16
Cc1ccc(Cn2c(C(CO)Nc3nc(-c4ccc(F)cc4)cs3)nc3ccccc32)cc1 (stereo unspecified)	-1%	-21%	?	?	-60*
O=C(c1cnc(N2CCN(c3ncccn3)CC2)c2ccccc12)N1CCN(c2ccccn2)CC1	28µM*	?	?	-27%	?
COc1ccc(CCNC(=S)Nc2ccc(OC)cc2)cc1	-6%	nt	-13%	nt	-66*
Cn1c(=O)c2c(nc(NCCO)n2CCc2ccccc2)n(C)c1=O	nt	-2%	?	-26%	?
COc1cc(-c2noc(C)c2/C=C/c2ccc(N)cc2)cc(OC)c1OC	-3%	?	?	?	-83*
COc1ccc(-c2nccc3[nH]nc(-c4ccccc4)c23)cc1	nt	nt	nt	nt	-19
O=[N+]([O-])c1ccc(-c2nc(-c3cccs3)c(-c3cccs3)[nH]2)cc1	25µM*	11µM*	?	?	-18
O=C(CN1C(=O)/C(=C\c2cccc(Cl)c2)Sc2ccccc21)NCCCN1CCOCC1	-16%	nt	?	nt	-11
O=S(=O)(NCC(c1cccs1)S(=O)(=O)c1ccccc1)c1ccccc1 (stereo unspecified)	32%	-19%	nt	-15%	27
N#CC(C#N)=c1ccc2c(c1)NC1(CCCCC1)N=2	25µM*	-25%	?	-36%	-85*
Cn1cc([N+](=O)[O-])c(C(=O)Nc2nc(-c3ccc(Cl)cc3)cs2)n1	?	nt	4µM*	11µM*	-96*
Nc1cc2c3c(cccc3c1)C(=O)N(CCN1CCCC1)C2=O	0%	?	10µM*	?	-96*
COc1ccc(C(=O)/C(=C\c2ccco2)N2C=CC=CC2=C(C#N)C#N)cc1	11µM*	?	11µM*	?	nt
COc1ccc(C(=O)OCc2nnc(-c3ccccc3)o2)cc1S(=O)(=O)N1CCOCC1	17%	-2%	-2%	0%	-33
O=C(Nc1cccc(S(=O)(=O)N2CCCCCC2)c1)c1ccc2ccccc2n1	29%	i	?	3%	70
CN(C)/C(CN1CCN(C=O)CC1)=C1\N=C(c2ccccc2)OC1=O	-6%	-10%	?	-16%	-61*
CCC[C@H]1[C@@H](NS(=O)(=O)c2cccc(C)c2)CC[C@@]23CCCN2C(=O)CCC[C@@H]13	nt	nt	nt	nt	35
Cc1ccc(-n2nnnc2CNC(=O)c2ccccc2)cc1C	-4%	-12%	nt	-6%	28
CC(=O)N1CCc2cc(CNS(=O)(=O)c3ccc(Cl)s3)ccc21	20%	-7%	nt	-10%	27
CCOC(=O)c1cc(-c2ccc(F)cc2)n(CCC(=O)Nc2cc(OC)cc(OC)c2)c1C	0%	-4%	nt	-19%	0
CN(C)C(CNC(=O)c1ccccc1OCc1ccc(Cl)cc1)c1ccco1 (stereo unspecified)	-29%	?	18µM*	-15%	-11
CCOC(=O)c1c(NC(=O)C2CCCN(S(=O)(=O)c3ccccc3)C2)sc2c1CCCC2 (stereo unspecified)	-25%	-15%	5.6µM*	-14%	?
c1ccc(-c2nnc(-c3c[nH]c4ccccc34)nc2-c2ccccc2)cc1	?	nt	-15%	?	4
